Data published in the supplement of paper PMC8387472.
Counter-ions that a name gives are not always drawn. ± gives the standard deviation of the averaged measurements.

system: mESC LDLR-Dup GFP reporter (SpCas9 MH-deletion repair); experiment: fraction of GFP+ cells relative to DMSO control (fold change); higher = more MH-deletion repair to in-frame LDLR (or more editing); details: 2 µM; 7 days post-transfection

| Compound | fraction of GFP+ cells |
| --- | --- |
| CC(C)NC(=O)COc1cccc(-c2nc(Nc3ccc4[nH]ncc4c3)c3ccccc3n2)c1 | 1.21 ± 1.4 |
| Cc1cn([C@H]2O[C@@H](CO)[C@H](O)[C@H]2F)c(=O)[nH]c1=O [Clevudine] | 0.898 ± 0.28 |
| Cc1cc([N+](=O)[O-])ccc1NS(=O)(=O)c1cc(Cl)ccc1Cl | 1.64 ± 0.13 |
| CC[C@H](CO)Nc1nc(NCc2ccccc2)c2ncn(C(C)C)c2n1 [Roscovitine (Seliciclib,CYC202)] | 1.06 ± 0.096 |
| Nc1nc(Nc2ccc(S(N)(=O)=O)cc2)nn1C(=O)c1c(F)cccc1F | 1 ± 0.15 |
| C[C@H](NC(=O)CCc1nc2ccccc2c(=O)[nH]1)c1ccccc1 | 0.781 ± 0.051 |
| CN(C)CCNC(=O)c1cccn2c(=O)c3cc4ccccc4cc3nc12 | 1.06 ± 0.28 |
| NC(=O)c1ccc(I)c([N+](=O)[O-])c1 [Iniparib (BSI-201)] | 1.03 ± 0.039 |
| C=C(C)[C@@H]1CC[C@]2(C(=O)O)CC[C@]3(C)[C@H](CC[C@@H]4[C@@]5(C)CC[C@H](O)C(C)(C)[C@@H]5CC[C@]43C)[C@@H]12 [Betulinic acid] | 0.997 ± 0.13 |
| O=S(=O)(c1cccc2cnccc12)N1CCCNCC1 [Fasudil (HA-1077) HCl] | 2.2 ± 0.25 |
| CN(CCOc1ccc(CC2SC(=O)NC2=O)cc1)c1ccccn1 (stereo unspecified) [Rosiglitazone maleate] | 1.52 ± 0.23 |
| NS(=O)(=O)C#Cc1ccccc1 | 1.11 ± 0.052 |
| COc1cc(N2CCN(C)CC2)ccc1Nc1nccc(-c2cn(C)c3cnccc23)n1 | 0.577 ± 0.5 |
| COc1c2ccoc2cc2oc(=O)ccc12 [Bergapten] | 0.969 ± 0.32 |
| O=C(Nc1ccccc1)c1cc([N+](=O)[O-])ccc1Cl | 1.96 ± 0.34 |
| CC(C)[C@H](CO)Nc1nc(Nc2cccc(Cl)c2)c2ncn(C(C)C)c2n1 [Purvalanol A] | 0.716 ± 0.095 |
| COc1cc(OCc2cccc(-c3ccccc3)c2C)cc(OC)c1CN1CCCC[C@H]1C(=O)O [pd-1/pd-l1 inhibitor 1] | 0.898 ± 0.35 |
| COc1cc2c(cc1O)CC[C@@H]1[C@@H]2CC[C@]2(C)[C@@H](O)CC[C@@H]12 [2-Methoxyestradiol (2-MeOE2)] | 0.441 ± 0.088 |

| Compound | fraction of GFP+ cells |
| --- | --- |
| NCCOc1cc(C(=O)Nc2cc(OCCN)c3ccccc3n2)nc(C(=O)Nc2cc(OCCN)c3ccccc3n2)c1 [Pyridostatin Trifluoroacetate Salt] | 0.824 |
| C[C@H]1COc2c(N3CCN(C)CC3)c(F)cc3c(=O)c(C(=O)O)cn1c23 [Levofloxacin hydrate] | 0.935 ± 0.12 |
| Nc1[nH]cnc2ncnc1-2 [Adenine] | 0.896 ± 0.31 |
| O=C(NCC1(c2nc(-c3ccccc3)cs2)CCOCC1)c1cccc(-c2noc(C(F)(F)F)n2)c1 | 0.752 ± 0.12 |
| CN(C)CC(=O)Nc1ccc2[nH]c(=O)c3ccccc3c2c1 | 1.02 ± 0.06 |
| CS(=O)(=O)c1ccc(-c2nnc(/C=C/c3nnc(-c4ccc(C#N)cc4)o3)n2-c2ccccc2Cl)nc1 | 0.816 ± 0.089 |
| CCn1cc(C(=O)O)c(=O)c2cc(F)c(N3CCNCC3)cc21 [Norfloxacin] | 1.01 ± 0.13 |
| CC(C)=CCC[C@](C)(O)[C@H]1CC[C@]2(C)[C@@H]1[C@H](O)C[C@@H]1[C@@]3(C)CC[C@H](O)C(C)(C)[C@@H]3[C@@H](O)C[C@]12C [(20S)-Protopanaxatriol] | 1.02 ± 0.14 |
| COc1ccc(CCNCc2ccc(OCc3ccc(Cl)nc3)c(OC)c2)cc1OC | 1.56 ± 0.28 |
| Nc1ccc(O)c(C(=O)O)c1 [Mesalamine] | 0.933 ± 0.049 |
| Cc1cc(Cl)ccc1OCCCC(=O)NO [Droxinostat] | 0.706 ± 0.06 |
| O=C(NCCS(=O)(=O)c1ccc(C(F)(F)F)cn1)c1ccc(Cl)cc1 | 1.39 ± 0.63 |
| C=C1C(=O)O[C@@H]2/C=C(\C)CC/C=C(\C)CC[C@@H]12 [Costunolide] | 1.22 ± 0.2 |
| Cc1ccc(C(=O)OCc2ccc([C@@H](CN)C(=O)Nc3ccc4cnccc4c3)cc2)c(C)c1 | 1.71 ± 0.5 |
| CO[C@H]1/C=C/O[C@@]2(C)Oc3c(C)c(O)c4c(O)c(c(/C=N/N5CCN(C)CC5)c(O)c4c3C2=O)NC(=O)/C(C)=C\C=C\[C@H](C)[C@H](O)[C@@H](C)[C@@H](O)[C@@H](C)[C@H](OC(C)=O)[C@@H]1C [Rifampin] | 2.38 ± 0.52 |
| O=C(Nc1ccc(O)c(C(=O)O)c1)c1cccc(NC(=O)c2ccco2)c1 | 1.66 ± 0.41 |
| CC(C)(CNC(=O)c1cccc(-c2noc(C(F)(F)F)n2)c1)c1coc(-c2ccccc2)n1 | 0.849 ± 0.2 |
| O=C(O)COc1ccc(Br)cc1C=C1SC(=S)N(Cc2cccnc2)C1=O [Skp2 inhibitor C1 (SKPin C1)] | 0.783 ± 0.085 |
